# Screening data: PubChem, several laboratories
# TRPM1 prom inh: reduces MITF-dependent TRPM1 promoter luciferase signal; SK-MEL-5 TRPM1 promoter luciferase, 24 h; inhibition, % at 12.5 µM; 330,000 tested, 0.83% active;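 active = mean inhibition across replicates of 60% or more, whatever share of single replicates reaches that level; inconclusive = some that reach 60%, reason not given; inactive = mean inhibition across replicates below 60%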
# HIF-2a block: blocks HIF-2a reporter activity. 360,000 tested, 0.72% active. inhibition, % at 18.8 µM. 786-0 RCC cells HIF-2a reporter, luciferase luminescence, overnight;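 active = inhibition of the luminescence signal of 40% or more relative to plate controls, in a single-dose primary screen at 18.75 µM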
# KKLEB tox: reduces viability of KKLEB cystic fibrosis airway cells. KKLEB CF airway cells viability, ATPlite luminescence, overnight; hits give low values; cells stimulated with P. aeruginosa culture filtrate. activity change (cytotoxicity), % at 5 µM. 360,000 tested, 0.36% active;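 active = corrected activity change at or below -50% at 5 µM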
# Shn3 3UTR inh: Schnurri-3 reporter inhibition in Clone20 osteoblasts | Clone20 osteoblast Shn3 3'UTR firefly luciferase, 24 h | inhibition, % at 12.5 µM | 360,000 tested, 0.52% active;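 active = mean inhibition of at least 75% with every replicate also reaching 75%; inconclusive = mean inhibition at least 75% but some replicate below; inactive = mean inhibition below 75%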;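 also: 0% = median of neutral control wells and 100% = pilot-screen positive control compound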
# Peg3 prom inh: Peg3 promoter activity inhibition; inhibition, % at 20 µM; 360,000 tested, 1.7% active; AID 588405; HeLa PEG-Prom luciferase reporter, luminescence, overnight;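 active = inhibition of at least 50% at 20 µM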
# CF NFkB inh: blocks PAF-induced NF-kB reporter in cystic fibrosis cells | KKLEB NF-kB-GFP reporter, GFP fluorescence overnight | inhibition, % at 5 µM | 360,000 tested, 0.86% active;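 active = at least 50% inhibition at 5 µM, scaled per plate between neutral and stimulator controls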;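 also: PAF is a Pseudomonas aeruginosa culture filtrate used as stimulus; plate controls were PAF-stimulated DMSO wells for no effect and unstimulated DMSO wells for full effect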
# * = called active by the depositor; ? = inconclusive; . = no result shown. Hits are enriched below; roughly 2.7% of the tested compounds scored in any of these assays.
SMILES,TRPM1 prom inh,HIF-2a block,KKLEB tox,Shn3 3UTR inh,Peg3 prom inh,CF NFkB inh
COC(=O)C1=C(c2c(C)noc2C)C[C@@H]2CC[C@H]1N2C(=O)NCc1ccco1,-2.6,4.4,1.5,-0.8,0.0,-18.4
Cc1cc(C)c(C)c(C(O)(C(=O)O)c2ccccc2)c1C (centres undefined),-3.1,4.5,-7.9,-29.1,-8.5,-9.7
C=C1[C@H]2C[C@H]3[C@H]4N5C[C@]6(C)CCC[C@]47[C@H]([C@H]2O)[C@]3(C[C@]5(O)[C@H]67)[C@@H]1O,7.1,14.0,-3.0,1.5,15.8,-5.1
CCN(CC)CCCNC(=O)c1c(O)c2ccccc2n(Cc2ccccc2)c1=O,-4.1,5.4,-5.6,2.8,54.3*,8.3
Cc1cccc(N=C2c3cc([N+](=O)[O-])ccc3-c3c2cc([N+](=O)[O-])cc3[N+](=O)[O-])c1,41.6,-13.8,-15.5,-21.4,86.1*,29.7
CN1C(=O)/C(=C/c2cccn2-c2ccc3ccccc3c2)C(=O)NC1=S,?,-1.1,4.7,28.5,92.3*,41.1
CC(OC(=O)c1cn(C)c2ccccc12)C(=O)N(C)c1ccccc1 (centres undefined),-4.3,16.2,-0.9,4.7,13.6,-5.6
CCCc1cc(=O)oc2cc(OCC(=O)N3CCC(C(=O)O)(c4ccccc4)CC3)ccc12,5.9,4.9,2.0,-12.1,4.9,29.2
CN1CCCN(c2ccc([N+](=O)[O-])nc2)CC1,-1.6,-23.9,-0.4,-35.8,-43.0,-2.0
C=CCN1C(=O)NC(=O)/C(=C\c2ccc(-c3ccccc3[N+](=O)[O-])o2)C1=O,33.0,33.9,0.7,38.1,19.8,5.2
COc1cc(C(=O)Nc2ccc(Br)cc2C(=O)c2ccccc2Cl)cc(OC)c1OC,5.7,22.9,-50.5*,4.4,-11.6,23.7
C=CCN1C(=O)/C(=C/c2cccs2)C(=O)NC1=S,19.0,42.7*,-4.0,-17.5,51.1*,-24.4
Cc1cccc(N2C(=O)NC(=O)/C(=C\c3cnc(-c4ccccc4)nc3)C2=O)c1,4.6,-7.7,1.0,22.6,-16.9,13.8
COc1ccc(-n2nnnc2C(c2ccccc2OC(F)(F)F)N2CCC(n3c(=O)[nH]c4ccccc43)CC2)cc1 (centres undefined),.,-39.2,3.0,7.7,84.5*,18.3
CCn1c(O)c(C=NCCN2CCOCC2)c(=O)[nH]c1=S,-8.5,28.1,-6.6,-33.9,9.3,0.7
Cn1cccc1/C=C1/C(=O)NC(=O)N(C(C)(C)C)C1=O,-0.9,16.9,4.0,-54.3,4.0,-0.3
O=c1[nH]c(=S)[nH]c(O)c1N=Nc1ccc(SC(F)F)cc1,-16.6,-370.2,-4.9,-48.2,-211.2,2.4
CCN1C(=O)C(=C/C=C/c2ccco2)C(=O)N(CC)C1=S,0.9,17.7,6.2,-2.8,12.9,-3.5
Cc1cccc(C(O)(C(=O)O)c2ccccc2)c1 (centres undefined),2.2,0.0,-13.0,-4.3,99.8*,15.2
O=c1[nH]c(=S)[nH]c(O)c1N=Nc1ccc(S(=O)(=O)N2CCc3ccccc32)cc1,63.5*,18.8,-26.5,-24.1,26.2,56.2*
CCCCCn1c(=O)c(C(=O)Nc2nc3ccccc3[nH]2)c(O)c2ccccc21,5.5,15.3,-52.0*,-3.4,23.4,30.5
CC(C)N1C(=O)/C(=C/C=C/c2ccco2)C(=O)N(Cc2ccco2)C1=O,71.3*,52.7*,9.9,51.5,31.8,-25.4
O=C1CN(O)C(c2ccccc2)=c2cc(Cl)ccc2=N1,-6.0,14.7,-4.8,-8.9,1.5,12.9
COc1ccc(-n2nnnc2C(c2ccccc2OC(F)(F)F)N2CCC3(CC2)C(=O)NCN3c2ccccc2)cc1 (centres undefined),.,-13.1,-3.2,-5.4,56.5*,5.2
CCCCCCC(Cl)(Cn1ccnc1)c1ccccc1 (centres undefined),-0.8,18.6,4.6,8.9,19.0,1.0
SMILES,TRPM1 prom inh,HIF-2a block,KKLEB tox,Shn3 3UTR inh,Peg3 prom inh,CF NFkB inh
COc1ccc(CN2C(=O)NC(=O)/C(=C\c3ccco3)C2=O)cc1,13.3,42.0*,-12.8,12.6,29.1,23.2
Cc1cccc(Cn2cc(C=O)c3ccccc32)c1,23.2,11.3,2.0,32.7,68.8*,7.0
Cc1cc(C)cc(N2C(=O)NC(=O)/C(=C\c3cccn3-c3ccccc3)C2=O)c1,66.2*,42.9*,4.9,74.0,75.0*,27.7
CCN1/C(=C\C=C\C2=[N+](CC)c3ccccc3C2(C)C)C(C)(C)c2ccccc21,102.2*,73.7*,-36.2,96.2*,96.5*,-26.2
CNC(=O)Oc1cccc2c1OC(C)(C)O2,3.0,17.1,2.8,-17.7,-8.7,11.9
CC12CC(O)C3C(CCC4=CC(=O)CCC43C)C1CCC2=O (centres undefined),-3.6,6.3,9.3,0.9,-6.3,12.8
O=P1(N(CCCl)CCCl)NCCCO1 (centres undefined),-7.8,4.4,-12.2,-7.2,-8.8,-1.5
CCOCC1(CCc2ccccc2)C(=O)NC(=S)NC1=O,3.6,4.4,-8.7,8.3,7.2,11.2
CCN(CC)CCNC(=O)c1c(O)c2ccccc2n(Cc2ccccc2)c1=O,-11.6,9.4,-9.0,-23.8,-3.3,8.6
CCCC(C)CC1(CCO)C(=O)NC(=S)NC1=O (centres undefined),-5.4,5.2,-12.3,-19.5,6.5,26.0
CCOC(=O)[C@]12Cc3cc(C)ccc3[C@H]1N(C1CCCCC1)C(=O)c1cc(OC)ccc12,.,84.7*,.,.,.,.
O=c1[nH]c(=O)n(-c2ccccc2)c(O)c1/C=C1/C(c2ccccc2)=Nc2ccccc21,-6.4,-61.7,-18.6,-16.4,-51.0,59.6*
O=C1NC(=O)N(Cc2ccccc2)C(=O)/C1=C/C=C/c1ccco1,88.4*,38.5,1.7,58.7,13.3,86.8*
O=C1NC(=O)N(Cc2ccco2)C(=O)/C1=C/c1ccc(-c2cccc([N+](=O)[O-])c2)o1,10.4,65.0*,-0.9,31.3,29.3,19.3
CC1CN(C(=O)CCC(=O)N2CCC3(CC2)OCCO3)c2cc(Cl)ccc2O1 (centres undefined),-2.1,6.2,14.7,-22.9,0.2,-0.9
COc1cc2c(cc1OC)-c1c3c(cc4c1[C@@H](C2)N(C)CC4)OCO3,-2.9,34.2,-28.5,-31.6,60.6*,-368.6
CCCCC1(CCCC)C(=O)NC(=Nc2cccc(C)c2)NC1=O,-6.5,-16.2,-10.0,-28.4,25.6,17.5
CCOC(=O)[C@]12Cc3cc(C)ccc3[C@H]1N(CCC(=O)OC)C(=O)c1cc(OC)ccc12,.,23.4,.,.,.,.
COc1cc(OC)cc(C(=O)Nc2ccc(Br)cc2C(=O)c2ccccc2)c1,-2.1,9.4,-7.8,7.4,5.1,11.0
COc1ccc(/C=C2/C(=O)N(Cc3ccco3)C(=O)N(C(C)C)C2=O)cc1,-2.3,11.4,0.1,13.5,21.1,-8.1
